Whole data set: some 18,000 sequences, median “log2 normalized intensity” near 0.36, cut for the highest 2% near 7.3. This is one part of a sample in which the highest values are shown more often than they occur.

In the assay the target is T1, HNF4alpha8 (COS-7 nuclear extract) (Homo sapiens, UniProt P41235-5 1-452).
T1 sequence: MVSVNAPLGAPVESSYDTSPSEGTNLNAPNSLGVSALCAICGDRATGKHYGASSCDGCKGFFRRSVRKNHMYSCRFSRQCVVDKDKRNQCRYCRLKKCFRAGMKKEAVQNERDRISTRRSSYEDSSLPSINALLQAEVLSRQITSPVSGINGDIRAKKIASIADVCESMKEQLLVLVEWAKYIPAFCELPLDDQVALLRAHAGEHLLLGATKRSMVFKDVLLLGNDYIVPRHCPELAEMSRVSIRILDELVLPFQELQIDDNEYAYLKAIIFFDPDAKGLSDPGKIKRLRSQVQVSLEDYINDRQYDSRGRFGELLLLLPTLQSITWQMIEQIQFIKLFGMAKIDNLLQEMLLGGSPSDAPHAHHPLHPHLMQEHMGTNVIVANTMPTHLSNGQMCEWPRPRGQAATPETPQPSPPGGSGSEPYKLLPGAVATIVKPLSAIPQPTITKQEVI
Briefly: protein-binding microarray; COS-7 nuclear extract on double-stranded Agilent 4x180k PBM; binding buffer, salt, pH and temperature not given in the material; high values mean tight binding. The conditions noted are these: chain copies: 2; label: 3' end of strand 1 on the slide; dsDNA, one strand shown. The essentials:
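Double-stranded oligonucleotides of ~60 nt, representing ~44,000 test sequences in quadruplicate, made up a custom Agilent SurePrint G3 4x180k array. Nuclear extracts from COS-7 cells transiently transfected by CaPO4 with a human HNF4α isoform expression vector were applied, and bound HNF4α was imaged at 2-µm resolution on an Agilent G2565CA scanner. Binding signal refers to the background-corrected, normalized gProcessedSignal output of Agilent software.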
For “GGCTAAACCTAGCCCCCTTTCCCTTATCTTGCCTAGGGAGATTAGAGTATCGGTCGA”, the binding signal was 2.81 log2 normalized intensity.

On to “CCCCATATCCAGTCAATCCCGTGGACTTTGGCCTAGGGAGATTAGAGTATCGGTCGA”, for which the binding signal worked out at 6.13 log2 normalized intensity.

Take “CTCCTTGGAAGTCGCCGTGAGGTTATTTGCGCCTAGGGAGATTAGAGTATCGGTCGA”: the binding signal was 0.914 log2 normalized intensity.

For “ACCCATGTTTGCCCTTGATAAGAGCTGCTCGCCTAGGGAGATTAGAGTATCGGTCGA”, the binding signal was determined as 0.685 log2 normalized intensity.

For “TGCCTTATCTGGTTCAAAGGTCATTTCTGCGCCTAGGGAGATTAGAGTATCGGTCGA”, the binding signal came out at 7.61 log2 normalized intensity.

In the case of “TTCCCCAGTGAGGATGTGTGCTCGAGGTGGGCCTAGGGAGATTAGAGTATCGGTCGA”, the binding signal was determined as 1.11 log2 normalized intensity.

For “CCCCACTTCCTGACTTGGCCTGAACCAGTTGCCTAGGGAGATTAGAGTATCGGTCGA”, the binding signal came out at 0.602 log2 normalized intensity.

On to “GCAAACCTACCTGAACTTTGCCCCAGAGGAGCCTAGGGAGATTAGAGTATCGGTCGA”, for which the binding signal was 6.74 log2 normalized intensity.

With “GAGATAAGTCACCTTATCAAGTCCGAACTCGCCTAGGGAGATTAGAGTATCGGTCGA”, the binding signal turned out to be 1.35 log2 normalized intensity.

“TTTTCTTGGACTTTGGTCATCCTTTACTTTGCCTAGGGAGATTAGAGTATCGGTCGA”: the binding signal was found to be 6.91 log2 normalized intensity.

On to “TGACCTTTGTCCTGGCACAACTGGATGGTGGCCTAGGGAGATTAGAGTATCGGTCGA”, for which the binding signal amounted to 5.2 log2 normalized intensity.

Regarding “TAATCAGAGCAGGAATTCTGATCTTTGACCGCCTAGGGAGATTAGAGTATCGGTCGA”, the binding signal worked out at 7.96 log2 normalized intensity.

Turning to “GTGACGGAGGTGACCTTTGGTTGTCCTTACGCCTAGGGAGATTAGAGTATCGGTCGA”, the binding signal was found to be 4.94 log2 normalized intensity.

As for “GGGTATGAATTTAACCTTTGCTCTCTGAAAGCCTAGGGAGATTAGAGTATCGGTCGA”, the binding signal came out at 6.63 log2 normalized intensity.

Consider “AGGAGGCACTGATAAGCGTATTTCAACCTTGCCTAGGGAGATTAGAGTATCGGTCGA”, for which the binding signal is 0.651 log2 normalized intensity.

“TCAGAAACAGGAATTCAAAGGTGCAAAGGTGCCTAGGGAGATTAGAGTATCGGTCGA”: the binding signal was determined as 2.84 log2 normalized intensity.

Take “AAAGAGCCATGGACTGCTGACCTTTGAACCGCCTAGGGAGATTAGAGTATCGGTCGA”: the binding signal was 9.59 log2 normalized intensity.

On to “CTATTTCTGACCTTTGCACCAGAGATAATAGCCTAGGGAGATTAGAGTATCGGTCGA”, for which the binding signal was found to be 6.97 log2 normalized intensity.

For the sequence “GCTAGTAAGGAGCTGAGTCATAGTGGACTTGCCTAGGGAGATTAGAGTATCGGTCGA”, the binding signal came to 4.03 log2 normalized intensity.

Regarding “GACTTTGGTTGGATTTCTTGGCTTCTCTTGGCCTAGGGAGATTAGAGTATCGGTCGA”, the binding signal came out at 0.989 log2 normalized intensity.

On to “AGCCTACCCACCCACACCTCCCCTTTGTTTGCCTAGGGAGATTAGAGTATCGGTCGA”, for which the binding signal stood at 3.22 log2 normalized intensity.

With “CTAGGCTCCAGGGCACTGCCCTTTGGAACCGCCTAGGGAGATTAGAGTATCGGTCGA”, the binding signal is 7.42 log2 normalized intensity.

As for “AGCTCGCTCAGCTGGTTGCCCCTTTGACCCGCCTAGGGAGATTAGAGTATCGGTCGA”, the binding signal is 8.48 log2 normalized intensity.

Turning to “TTTTAATTAGAACTGTAATTGAGTAACCAGGCCTAGGGAGATTAGAGTATCGGTCGA”, the binding signal turned out to be 0.406 log2 normalized intensity.
